Data taken from the supplement of paper PMC10981050.
Values joined by “and” are separate entries in the source; they are usually repeats but may differ in a detail not shown here. Equal entries are not always repeated. Structures can show the parent of a compound that is named as a salt.

How the values were obtained:
Assay in all cases: cell viability relative to vehicle control; higher = less cytotoxic
Conditions in all cases: 10 µM
K562 = tested on: K562
How it was run: (§1)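 Four leukaemia lines, as CRISPR-edited mutant clones and isogenic wild-type clones, were tested against Selleck bioactive, kinase and epigenetic probe libraries after removal of identity-inconsistent compounds. Cells were exposed to a single 10 µM dose for 48 h, and CellTiter-Glo luminescence was then read. Viability was calculated relative to the on-plate vehicle control.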

MARIMO = tested on: MARIMO
How it was run: as §1

MOLM14 = tested on: MOLM14
How it was run: as §1

OCI-AML2 = tested on: OCI-AML2
How it was run: as §1

Row | Structure (SMILES) | cell viability (K562; SRSF2 genotype: SRSF2 P95H/wt) | cell viability (K562; SRSF2 genotype: SRSF2 wt/wt) [%] | cell viability (MARIMO; SRSF2 genotype: SRSF2 P95H/wt) [%] | cell viability (MARIMO; SRSF2 genotype: SRSF2 wt/wt) [%] | cell viability (MOLM14; SRSF2 genotype: SRSF2 P95H/wt) [%] | cell viability (MOLM14; SRSF2 genotype: SRSF2 wt/wt) [%] | cell viability (OCI-AML2; SRSF2 genotype: P95H/wt) [%] | cell viability (OCI-AML2; SRSF2 genotype: wt/wt) [%]
1 | COc1cc(OC)c(OC)cc1C=O [Asaraldehyde (Asaronaldehyde)] | 110% and 107% | 106 | 100 | 114 | 110 | 105 | 102 | 105
2 | O=c1ccc2c(O)c3ccoc3cc2o1 [Bergaptol] | 108% and 106% | 116 | 105 | 95.6 | 113 | 107 | 106 | 97.5
3 | CC1=C2C(=O)[C@H]3[C@@H](CC=C4C[C@@H](O)CC[C@@]43C)[C@@H]2CC[C@]12O[C@@H]1C[C@H](C)CN[C@H]1[C@H]2C [Jervine] | 91.9% and 81.4% | 85.2 | 89.1 | 98.5 | 91.4 | 101 | 92.7 | 92.4
4 | CCCCCCC(=O)O[C@H]1CC[C@H]2[C@@H]3CCC4=CC(=O)CC[C@]4(C)[C@H]3CC[C@]12C [Testosterone Enanthate] | 91.4% and 86% | 88.5 | 66.5 | 61.8 | 50.1 | 20.5 | 23.7 | 25.8
5 | CC(C)C(Br)C(=O)NC(N)=O (stereo unspecified) [Bromisoval] | 99.8% and 99.2% | 94.8 | 95.8 | 108 | 92 | 104 | 93.2 | 95
6 | C=C1CCC2C(/C=C(\C)C(=O)C3(OC(C)=O)CC(C)C(OC(=O)c4ccccc4)C3C1OC(C)=O)C2(C)C (stereo unspecified) [Euphorbia factor L3] | 48% and 62.5% | 59.5 | 34.8 | 33.8 | 47.6 | 32.9 | 65.8 | 22.4
7 | COc1cc([C@@H]2c3cc4c(cc3[C@H](O)[C@H]3COC(=O)[C@H]23)OCO4)cc(OC)c1O [4'-Demethylpodophyllotoxin] | 15.8% and 34.9% | 35.7 | 8.03 | 7.56 | 0.85 | 0.99 | 1.45 | 3.83
8 | CC1(C)C(=O)N(c2ccc(C#N)c(C(F)(F)F)c2)C(=O)N1CCCCO | 89% and 95% | 92.3 | 91.5 | 103 | 93.5 | 104 | 88.6 | 96.6
9 | O=C1CCC[C@@H]2[C@H]3CCCN4CCC[C@@H](CN12)[C@@H]34 [Matrine ((+)-Matrine)] | 94.4% and 112% | 102 | 107 | 110 | 105 | 106 | 106 | 103
10 | CC(=O)O[C@H]1C[C@H](O[C@H]2[C@@H](O)C[C@H](O[C@H]3[C@@H](O)C[C@H](O[C@H]4CC[C@@]5(C)[C@H](CC[C@@H]6[C@@H]5C[C@@H](O)[C@]5(C)[C@@H](C7=CC(=O)OC7)CC[C@]65O)C4)O[C@@H]3C)O[C@@H]2C)O[C@H](C)[C@H]1O[C@@H]1O[C@H](CO)[C@@H](O)[C@H](O)[C@H]1O [Lanatoside C] | 10.1% and 11.2% | 12.5 | 14.9 | 5.1 | 4.2 | 0.9 | 0.9 | 3.5
11 | CC1=C(O)C(=O)C=C2C1=CC=C1[C@@]2(C)CC[C@@]2(C)[C@@H]3C[C@](C)(C(=O)O)CC[C@]3(C)CC[C@]12C [Celastrol] | 0.95% and 0.55% | 0.65 | 0.44 | 0.52 | 0.47 | 0.51 | 0.35 | 0.44
12 | O=C(CBr)N1CC([N+](=O)[O-])([N+](=O)[O-])C1 | 86.2% and 82.7% | 81.4 | 85.5 | 101 | 88.6 | 88.7 | 94.3 | 114
13 | C[C@]12CC[C@H](O)C[C@@]1(O)CC[C@@H]1[C@@H]2CC[C@]2(C)[C@@H](C3=CC(=O)OC3)CC[C@]12O [Periplogenin] | 8.32% and 13% | 12.9 | 14.3 | 11.9 | 7.26 | 1.77 | 4.72 | 8.91
14 | C[C@]12C=CC(=O)C=C1CC[C@@H]1[C@@H]2CC[C@@]2(C)[C@H]1CC[C@]2(C)O [Methandrostenolone] | 102% and 107% | 102 | 103 | 105 | 103 | 110 | 115 | 104
15 | ClC(Cl)=C(c1ccc(Cl)cc1)c1ccc(Cl)cc1 | 103% and 96.8% | 106 | 89.6 | 99.1 | 96.8 | 105 | 100 | 108
16 | COc1ccc2c(c1OC)CN1CCc3cc4c(cc3C1C2)OCO4 (stereo unspecified) [Tetrahydroberberine] | 86.9% and 87% | 81.9 | 69.8 | 85 | 81.2 | 86.6 | 73 | 72.8
17 | CN(C)C1C(=O)C(C(N)=O)=C(O)C2(O)C(=O)C3=C(O)c4c(O)cccc4C(C)(O)C3CC12 (stereo unspecified) [Tetracycline hydrochloride] | 84.5% and 91.2% | 90.4 | 90.7 | 96.3 | 102 | 98.3 | 89.3 | 95.9
18 | COc1ccc2c(c1)[nH]c1c(C)nccc12 [Harmine hydrochloride] | 88.3% and 94.7% | 92.7 | 79.5 | 87.7 | 54.3 | 66.8 | 38.1 | 49.9
19 | COc1ccc2c(c1)/C(=C/c1cnc[nH]1)C(=O)N2 | 91.8% and 96.2% | 88 | 33.7 | 39.8 | 22.1 | 3.31 | 15.4 | 24.6
20 | C[C@]12CCC(=O)C(O)=C1CC[C@@H]1[C@@H]2CC[C@]2(C)C(=O)CC[C@@H]12 [Formestane] | 96.6% and 94.4% | 102 | 93.2 | 107 | 107 | 103 | 104 | 112
21 | Nc1ncnc2c1ccn2[C@@H]1O[C@H](CO)[C@@H](O)[C@H]1O [Tubercidin] | 4.16% and 3.19% | 3.9 | 1.78 | 1.63 | 0.87 | 1.22 | 0.61 | 0.99

Row | Structure (SMILES) | cell viability (K562; SRSF2 genotype: SRSF2 P95H/wt) | cell viability (K562; SRSF2 genotype: SRSF2 wt/wt) [%] | cell viability (MARIMO; SRSF2 genotype: SRSF2 P95H/wt) [%] | cell viability (MARIMO; SRSF2 genotype: SRSF2 wt/wt) [%] | cell viability (MOLM14; SRSF2 genotype: SRSF2 P95H/wt) [%] | cell viability (MOLM14; SRSF2 genotype: SRSF2 wt/wt) [%] | cell viability (OCI-AML2; SRSF2 genotype: P95H/wt) [%] | cell viability (OCI-AML2; SRSF2 genotype: wt/wt) [%]
22 | CC1CCC2N(C1)CC1C3CC4C(CC(=O)C5CC(O)CCC54C)C3CCC1C2(C)O (stereo unspecified) [Peiminine] | 92.5% and 90.8% | 86.1 | 107 | 109 | 87 | 75.6 | 46.2 | 58.8
23 | O=C1C=CC[C@@H]2[C@H]3CCCN4CCC[C@@H](CN12)[C@@H]34 [Sophocarpine] | 103% and 107% | 102 | 108 | 111 | 106 | 106 | 98.4 | 108
24 | O=S(=O)(F)Cc1ccccc1 [PMSF (Phenylmethylsulfonyl Fluoride)] | 95.7% and 94.9% | 97 | 100 | 99.5 | 99.3 | 102 | 102 | 96.1
25 | CC1=C[C@H]2Cc3[nH]c(=O)ccc3[C@]3(C1)NCCC[C@H]23 [Huperzine B] | 110% and 97% | 113 | 109 | 103 | 113 | 108 | 105 | 94.8
26 | C=CCCCCCCCCC(=O)O[C@H]1CC[C@H]2[C@@H]3CCC4=CC(=O)C=C[C@]4(C)[C@H]3CC[C@]12C [Boldenone Undecylenate] | 100% and 92.8% | 95.7 | 86 | 89.2 | 57.4 | 26.7 | 38.1 | 36.7
27 | COC1CC(OC2CCC3(C)C4CCC5(C)C(C6=CC(=O)OC6)CCC5(O)C4CCC3(O)C2)OC(C)C1OC1OC(CO)C(O)C(O)C1O (stereo unspecified) [Periplocin] | 8.96% and 10.7% | 11.7 | 11.5 | 4.97 | 3.28 | 0.9 | 1.16 | 4.41
28 | CC(C)c1cc2c(c(O)c1O)[C@@]1(C(=O)O)CCCC(C)(C)[C@@H]1CC2 [Carnosic acid] | 70.2% and 83.7% | 86.6 | 41.8 | 5.17 | 43.8 | 41.1 | 33.2 | 27.1
29 | C[C@@H]1CC[C@@]2(OC1)O[C@H]1C[C@H]3[C@@H]4CC=C5C[C@@H](O[C@@H]6O[C@H](CO)[C@@H](O[C@@H]7O[C@@H](C)[C@H](O)[C@@H](O)[C@H]7O)[C@H](O)[C@H]6O[C@@H]6O[C@@H](C)[C@H](O)[C@@H](O)[C@H]6O)CC[C@]5(C)[C@H]4CC[C@]3(C)[C@H]1[C@@H]2C [Dioscin (Collettiside III)] | 0.8% and 0.73% | 0.55 | 1.89 | 0.64 | 0.47 | 0.55 | 0.51 | 0.51
30 | Cc1cc(SCc2sc(-c3ccc(C(F)(F)F)c(F)c3)nc2C)ccc1OCC(=O)O | 100% and 101% | 105 | 106 | 112 | 99.7 | 103 | 95.9 | 101
31 | CC(C)(C)[C@]1(O)CC2OC(=O)CC23C(=O)OC2OC(=O)[C@H](O)C231 (stereo partly specified) [Bilobalide] | 108% and 105% | 98 | 96.9 | 116 | 104 | 104 | 98.1 | 109
32 | CCCN1CCO[C@@H]2c3cc(O)ccc3OC[C@H]21 | 98% and 95.8% | 92.6 | 97.5 | 97 | 104 | 101 | 96.5 | 93.2
33 | Cc1sc2c(c1C)C(c1ccc(Cl)cc1)=N[C@@H](CC(=O)OC(C)(C)C)c1nnc(C)n1-2 | 53.8% and 59.9% | 61.5 | 22.3 | 30.9 | 15.9 | 11.6 | 17.5 | 30.2
34 | NCC(=O)O.[C-]#[O+].[C-]#[O+].[C-]#[O+].[Cl][Ru] | 104% and 93.3% | 96.2 | 88.5 | 99.2 | 88.6 | 90.8 | 91.9 | 114
35 | CC(C)(C)c1cc(C=C(C#N)C#N)cc(C(C)(C)C)c1O [Tyrphostin 9 (SF 6847)] | 14.4% and 18.5% | 18.5 | 23.8 | 23.8 | 17.7 | 12.2 | 5.2 | 11.5
36 | NCC(CC(=O)O)c1ccccc1 (stereo unspecified) [Phenibut] | 105% and 102% | 102 | 102 | 109 | 108 | 104 | 96.7 | 116
37 | C[C@H]1CCC/C=C/[C@@H]2C[C@H](O)C[C@H]2[C@H](O)/C=C/C(=O)O1 [Brefeldin A] | 19% and 24.5% | 24.1 | 9.22 | 6.8 | 6.71 | 4.1 | 4.83 | 18.7
38 | COc1cc(C2OCC3C(c4cc(OC)c(OC5OC(CO)C(O)C(O)C5O)c(OC)c4)OCC23)cc(OC)c1OC1OC(CO)C(O)C(O)C1O (stereo unspecified) [Eleutheroside E] | 104% and 98.2% | 101 | 97.3 | 97.9 | 98.5 | 107 | 102 | 112
39 | O=C1CC[C@@]2(O)[C@H]3Cc4ccc(O)c5c4[C@@]2(CCN3CC2CC2)[C@H]1O5 [Naltrexone HCl] | 98.5% and 105% | 97.7 | 98.8 | 103 | 99.9 | 103 | 106 | 99.8
40 | COc1ccc(/C=C/c2cc(OC)cc(OC)c2)cc1 [3,4',5-Trimethoxy-trans-stilbene] | 26.9% and 46.4% | 39.7 | 47.5 | 35.7 | 15.3 | 6.3 | 38.2 | 36.4
41 | c1c2c(cc3c1OCO3)-c1cc3ccc4c(c3c[n+]1CC2)OCO4 [Coptisine chloride] | 83.7% and 89.7% | 84.2 | 95.4 | 99.8 | 96.2 | 94.3 | 84.5 | 91.7
42 | O=c1cccc2n1C[C@@H]1CNC[C@H]2C1 [Cytisine] | 107% and 100% | 92.9 | 93.3 | 107 | 97.7 | 102 | 94.3 | 104
